In the supplement of paper PMC10849652:
Targets with a hit are over-represented here; the source holds about 7,900 in all. About 0.6% of all pairs of compound and target were hits. A number with no mark means an inactive call.

Columns and labels:
Test in all cases: log2 fold change, soluble protein after heating vs DMSO (PISA); higher = thermal stabilisation; K562 cells, 10 uM, 30 min; active = over 0.2 and 3.5 SD of the protein, either way, in both replicates (recomputed)
Tubastatin A = compound: CN1CCc2c(c3ccccc3n2Cc2ccc(C(=O)NO)cc2)C1 [Tubastatin A]
Method in brief: (§1)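 K562 cells at 2×10^6 cells/mL were treated for 30 min with 10 μM compound, and aliquots were heated for 3 min over 48°C-58°C before pooling. Extraction used PBS with 0.5% NP-40 at 4°C, and soluble protein was the supernatant after 21,000xg for 90 min, measured by TMTpro 16plex LC-MS/MS with channel sums equalised. Thermal stability values, relative to control samples and from duplicates, are log2 fold changes.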

defactinib = compound: CNC(=O)c1ccc(Nc2ncc(C(F)(F)F)c(NCc3nccnc3N(C)S(C)(=O)=O)n2)cc1 [defactinib]
Method in brief: as §1

rucaparib = compound: CNCc1ccc(-c2[nH]c3cc(F)cc4c3c2CCNC4=O)cc1 [rucaparib]
Method in brief: as §1

encorafenib = compound: COC(=O)N[C@@H](C)CNc1nccc(-c2cn(C(C)C)nc2-c2cc(Cl)cc(NS(C)(=O)=O)c2F)n1 [encorafenib]
Method in brief: as §1

[1] = compound: COC(=O)[C@H](CCSC)NC(=O)C1=C(C=C(C=C1)NC[C@H](CS)N)C2=CC=CC=C2
Method in brief: as §1

alisertib = compound: COc1cc(Nc2ncc3c(n2)-c2ccc(Cl)cc2C(c2c(F)cccc2OC)=NC3)ccc1C(=O)O [alisertib]
Method in brief: as §1

[2] = compound: COc1cc2nc(-c3cc(F)ccc3O)nc(N[C@@H]3CNC[C@H]3C(C)(C)O)c2cc1OC
Method in brief: as §1

gefitinib = compound: COc1cc2ncnc(Nc3ccc(F)c(Cl)c3)c2cc1OCCCN1CCOCC1 [gefitinib]
Method in brief: as §1

[3] = compound: COc1cccc2cc(-c3nc([C@H]4CC[C@H](C(=O)O)CC4)n4ncnc(N)c34)[nH]c12
Method in brief: as §1

lapatinib = compound: CS(=O)(=O)CCNCc1ccc(-c2ccc3ncnc(Nc4ccc(OCc5cccc(F)c5)c(Cl)c4)c3c2)o1 [lapatinib]
Method in brief: as §1

alvocidib = compound: CN1CC[C@H](c2c(O)cc(O)c3c(=O)cc(-c4ccccc4Cl)oc23)[C@H](O)C1 [alvocidib]
Method in brief: as §1

[4] = compound: COC1=CC=C(C=C1)CN2C=CC3=C2C=C(C=C3)C(=O)NO
Method in brief: as §1

zotarolimus = compound: CO[C@H]1C[C@@H]2CC[C@@H](C)[C@@](O)(O2)C(=O)C(=O)N2CCCC[C@H]2C(=O)O[C@H]([C@H](C)C[C@@H]2CC[C@H](n3cnnn3)[C@H](OC)C2)CC(=O)[C@H](C)/C=C(\C)[C@@H](O)[C@@H](OC)C(=O)[C@H](C)C[C@H](C)/C=C/C=C/C=C/1C [zotarolimus]
Method in brief: as §1

idasanutlin = compound: COc1cc(C(=O)O)ccc1NC(=O)[C@@H]1N[C@@H](CC(C)(C)C)[C@](C#N)(c2ccc(Cl)cc2F)[C@H]1c1cccc(Cl)c1F [idasanutlin]
Method in brief: as §1

pictilisib = compound: CS(=O)(=O)N1CCN(Cc2cc3nc(-c4cccc5[nH]ncc45)nc(N4CCOCC4)c3s2)CC1 [pictilisib]
Method in brief: as §1

saracatinib = compound: CN1CCN(CCOc2cc(OC3CCOCC3)c3c(Nc4c(Cl)ccc5c4OCO5)ncnc3c2)CC1 [saracatinib]
Method in brief: as §1

[5] = compound: CNC(=O)C1=CC=CC=C1NC2=NC(=NC=C2Cl)NC3=C(C=C(C=C3)N4CCOCC4)OC
Method in brief: as §1

[6] = compound: CNc1nc(-c2ccc3c(N)n[nH]c3c2)cc(N2C[C@@H](C(=O)NC3CCCCC3)CC[C@H]2C)n1
Method in brief: as §1

sotrastaurin = compound: CN1CCN(c2nc(C3=C(c4c[nH]c5ccccc45)C(=O)NC3=O)c3ccccc3n2)CC1 [sotrastaurin]
Method in brief: as §1

filanesib = compound: CON(C)C(=O)N1N=C(c2cc(F)ccc2F)S[C@@]1(CCCN)c1ccccc1 [filanesib]
Method in brief: as §1

Chain of UniProt Q14671 (Q14671 whole entry, looked up): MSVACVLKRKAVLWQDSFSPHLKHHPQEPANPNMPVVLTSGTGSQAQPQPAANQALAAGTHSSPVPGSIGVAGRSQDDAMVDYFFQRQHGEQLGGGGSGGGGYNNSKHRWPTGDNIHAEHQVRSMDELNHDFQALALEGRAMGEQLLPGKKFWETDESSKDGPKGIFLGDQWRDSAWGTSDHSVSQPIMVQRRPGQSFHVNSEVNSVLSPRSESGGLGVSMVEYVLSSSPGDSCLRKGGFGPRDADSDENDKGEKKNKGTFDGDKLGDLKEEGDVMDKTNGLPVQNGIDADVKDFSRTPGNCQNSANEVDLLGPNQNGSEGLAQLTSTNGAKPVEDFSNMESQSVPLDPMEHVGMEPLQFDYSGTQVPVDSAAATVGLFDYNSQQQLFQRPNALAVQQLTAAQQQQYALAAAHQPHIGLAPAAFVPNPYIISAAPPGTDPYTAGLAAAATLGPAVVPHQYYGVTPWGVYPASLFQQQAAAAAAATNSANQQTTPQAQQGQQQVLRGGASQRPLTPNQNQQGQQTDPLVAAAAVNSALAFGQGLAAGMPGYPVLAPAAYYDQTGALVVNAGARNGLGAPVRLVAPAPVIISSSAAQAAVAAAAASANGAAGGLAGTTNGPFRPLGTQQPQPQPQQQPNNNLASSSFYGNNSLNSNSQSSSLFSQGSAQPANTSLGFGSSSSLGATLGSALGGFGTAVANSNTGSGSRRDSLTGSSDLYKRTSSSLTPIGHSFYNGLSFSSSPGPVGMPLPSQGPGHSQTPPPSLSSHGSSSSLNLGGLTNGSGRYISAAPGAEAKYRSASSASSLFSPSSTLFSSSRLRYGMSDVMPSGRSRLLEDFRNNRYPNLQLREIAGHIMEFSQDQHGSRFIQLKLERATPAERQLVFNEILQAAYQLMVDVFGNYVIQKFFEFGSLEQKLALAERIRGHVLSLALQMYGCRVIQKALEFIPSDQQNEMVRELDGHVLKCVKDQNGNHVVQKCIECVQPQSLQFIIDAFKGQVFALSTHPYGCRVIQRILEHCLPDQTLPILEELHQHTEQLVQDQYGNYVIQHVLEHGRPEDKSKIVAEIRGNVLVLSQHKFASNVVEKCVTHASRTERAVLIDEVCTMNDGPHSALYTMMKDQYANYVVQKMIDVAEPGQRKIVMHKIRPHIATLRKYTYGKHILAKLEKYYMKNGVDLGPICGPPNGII
Chain of UniProt Q504Q3 (Q504Q3 whole entry, looked up): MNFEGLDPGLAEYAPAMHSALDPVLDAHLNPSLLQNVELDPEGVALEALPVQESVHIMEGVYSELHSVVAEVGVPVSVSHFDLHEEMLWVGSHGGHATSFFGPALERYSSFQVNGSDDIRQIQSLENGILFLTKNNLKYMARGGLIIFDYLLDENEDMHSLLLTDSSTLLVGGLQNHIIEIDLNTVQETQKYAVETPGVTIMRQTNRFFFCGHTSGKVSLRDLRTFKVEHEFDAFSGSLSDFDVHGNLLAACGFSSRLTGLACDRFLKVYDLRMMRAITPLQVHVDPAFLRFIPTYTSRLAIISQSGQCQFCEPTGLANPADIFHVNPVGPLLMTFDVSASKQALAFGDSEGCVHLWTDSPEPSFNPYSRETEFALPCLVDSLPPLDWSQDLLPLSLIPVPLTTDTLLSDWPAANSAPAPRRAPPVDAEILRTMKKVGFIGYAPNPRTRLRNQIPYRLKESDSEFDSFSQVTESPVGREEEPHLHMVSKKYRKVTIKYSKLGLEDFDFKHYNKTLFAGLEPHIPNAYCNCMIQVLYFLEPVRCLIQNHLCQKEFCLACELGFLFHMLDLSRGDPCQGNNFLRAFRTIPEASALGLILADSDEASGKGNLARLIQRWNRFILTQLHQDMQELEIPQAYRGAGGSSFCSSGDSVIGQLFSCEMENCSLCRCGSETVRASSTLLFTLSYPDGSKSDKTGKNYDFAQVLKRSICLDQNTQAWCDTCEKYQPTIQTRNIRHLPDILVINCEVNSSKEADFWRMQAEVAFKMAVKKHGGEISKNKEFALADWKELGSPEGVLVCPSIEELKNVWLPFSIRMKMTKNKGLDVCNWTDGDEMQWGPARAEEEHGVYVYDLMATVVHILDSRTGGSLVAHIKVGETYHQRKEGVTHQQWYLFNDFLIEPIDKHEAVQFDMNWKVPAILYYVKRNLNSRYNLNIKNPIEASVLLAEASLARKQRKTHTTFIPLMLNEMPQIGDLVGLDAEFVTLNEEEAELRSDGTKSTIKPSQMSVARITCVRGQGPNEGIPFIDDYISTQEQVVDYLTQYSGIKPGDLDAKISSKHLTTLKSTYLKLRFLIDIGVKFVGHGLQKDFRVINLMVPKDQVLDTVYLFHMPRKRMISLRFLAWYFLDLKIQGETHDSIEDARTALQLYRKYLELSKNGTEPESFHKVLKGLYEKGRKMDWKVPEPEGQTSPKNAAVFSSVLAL
Chain of UniProt Q15111 (Q15111 whole entry, looked up): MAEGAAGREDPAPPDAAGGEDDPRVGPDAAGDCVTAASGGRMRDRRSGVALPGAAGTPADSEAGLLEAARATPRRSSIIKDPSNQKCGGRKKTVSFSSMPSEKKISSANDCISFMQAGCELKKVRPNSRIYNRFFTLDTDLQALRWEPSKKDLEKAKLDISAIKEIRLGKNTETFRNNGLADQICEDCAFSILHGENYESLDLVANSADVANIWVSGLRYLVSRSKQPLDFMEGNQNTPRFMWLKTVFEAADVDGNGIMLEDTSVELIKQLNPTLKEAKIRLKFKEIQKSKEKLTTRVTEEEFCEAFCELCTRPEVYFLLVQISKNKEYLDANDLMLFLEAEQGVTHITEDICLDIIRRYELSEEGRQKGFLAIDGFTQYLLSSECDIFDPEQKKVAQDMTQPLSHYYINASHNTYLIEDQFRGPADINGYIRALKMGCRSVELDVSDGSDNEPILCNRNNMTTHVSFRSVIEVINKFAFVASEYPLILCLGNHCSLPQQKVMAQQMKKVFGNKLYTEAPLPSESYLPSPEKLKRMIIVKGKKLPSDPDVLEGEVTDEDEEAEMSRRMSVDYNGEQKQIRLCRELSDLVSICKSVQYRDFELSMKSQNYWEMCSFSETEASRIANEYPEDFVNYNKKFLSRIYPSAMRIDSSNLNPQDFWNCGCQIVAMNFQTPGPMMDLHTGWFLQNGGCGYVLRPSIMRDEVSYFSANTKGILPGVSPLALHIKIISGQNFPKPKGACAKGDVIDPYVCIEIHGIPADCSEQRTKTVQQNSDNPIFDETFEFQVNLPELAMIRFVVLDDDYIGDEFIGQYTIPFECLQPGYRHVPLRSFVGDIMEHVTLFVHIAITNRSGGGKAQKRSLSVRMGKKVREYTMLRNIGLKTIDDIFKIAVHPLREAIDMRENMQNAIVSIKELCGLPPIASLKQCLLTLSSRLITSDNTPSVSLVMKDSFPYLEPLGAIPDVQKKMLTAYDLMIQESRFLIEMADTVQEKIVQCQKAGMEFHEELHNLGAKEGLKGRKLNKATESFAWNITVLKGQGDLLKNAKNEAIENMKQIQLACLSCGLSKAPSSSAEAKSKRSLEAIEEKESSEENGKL
Chain of UniProt O94913 (O94913 whole entry, looked up): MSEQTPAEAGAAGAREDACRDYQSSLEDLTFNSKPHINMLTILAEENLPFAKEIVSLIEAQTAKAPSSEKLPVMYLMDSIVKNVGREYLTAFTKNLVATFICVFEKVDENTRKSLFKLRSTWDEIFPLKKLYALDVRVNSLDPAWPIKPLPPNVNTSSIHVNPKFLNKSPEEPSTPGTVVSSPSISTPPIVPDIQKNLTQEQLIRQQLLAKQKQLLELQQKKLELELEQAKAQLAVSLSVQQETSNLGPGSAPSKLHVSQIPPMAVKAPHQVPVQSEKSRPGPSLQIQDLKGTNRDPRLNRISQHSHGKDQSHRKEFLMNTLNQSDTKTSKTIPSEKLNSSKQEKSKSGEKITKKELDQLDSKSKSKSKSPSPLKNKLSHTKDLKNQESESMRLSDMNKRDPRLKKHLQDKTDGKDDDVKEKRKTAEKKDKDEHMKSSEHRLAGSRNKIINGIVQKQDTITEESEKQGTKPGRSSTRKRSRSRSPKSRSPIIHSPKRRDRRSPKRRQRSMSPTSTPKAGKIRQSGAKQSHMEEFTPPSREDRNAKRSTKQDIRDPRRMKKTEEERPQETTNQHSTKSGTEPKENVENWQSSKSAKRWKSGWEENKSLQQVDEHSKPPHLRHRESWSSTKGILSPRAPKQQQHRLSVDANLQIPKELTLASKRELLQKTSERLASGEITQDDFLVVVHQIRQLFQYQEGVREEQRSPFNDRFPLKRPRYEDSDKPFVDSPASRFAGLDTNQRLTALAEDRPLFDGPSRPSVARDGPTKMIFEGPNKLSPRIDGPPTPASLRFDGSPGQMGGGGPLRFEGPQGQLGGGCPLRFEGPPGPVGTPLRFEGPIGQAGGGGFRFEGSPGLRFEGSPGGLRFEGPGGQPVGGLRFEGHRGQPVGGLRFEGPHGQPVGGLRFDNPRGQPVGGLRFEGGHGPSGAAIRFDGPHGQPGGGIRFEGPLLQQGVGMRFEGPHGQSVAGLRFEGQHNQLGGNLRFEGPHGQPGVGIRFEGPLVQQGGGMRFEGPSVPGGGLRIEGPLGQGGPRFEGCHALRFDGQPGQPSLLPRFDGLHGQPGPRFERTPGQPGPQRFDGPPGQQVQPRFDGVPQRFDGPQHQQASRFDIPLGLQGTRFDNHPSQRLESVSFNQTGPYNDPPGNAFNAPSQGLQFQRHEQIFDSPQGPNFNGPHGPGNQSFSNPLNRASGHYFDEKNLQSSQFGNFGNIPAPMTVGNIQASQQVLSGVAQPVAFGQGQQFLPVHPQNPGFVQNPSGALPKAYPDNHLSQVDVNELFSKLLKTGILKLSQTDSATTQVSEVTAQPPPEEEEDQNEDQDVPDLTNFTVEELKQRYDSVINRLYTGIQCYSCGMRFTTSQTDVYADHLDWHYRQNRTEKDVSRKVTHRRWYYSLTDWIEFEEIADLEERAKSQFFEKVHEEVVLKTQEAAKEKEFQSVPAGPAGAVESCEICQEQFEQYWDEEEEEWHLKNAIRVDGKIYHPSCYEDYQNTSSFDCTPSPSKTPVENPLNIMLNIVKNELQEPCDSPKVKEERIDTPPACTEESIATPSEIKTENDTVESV

Target | log2 fold change (Tubastatin A) | log2 fold change (defactinib) | log2 fold change (rucaparib) | log2 fold change (encorafenib) | log2 fold change [1] | log2 fold change (alisertib) | log2 fold change [2] | log2 fold change (gefitinib) | log2 fold change [3] | log2 fold change (lapatinib) | log2 fold change (alvocidib) | log2 fold change [4] | log2 fold change (zotarolimus) | log2 fold change (idasanutlin) | log2 fold change (pictilisib) | log2 fold change (saracatinib) | log2 fold change [5] | log2 fold change [6] | log2 fold change (sotrastaurin) | log2 fold change (filanesib)
PCNX1 (UniProt Q96RV3) | -0.041 | 0.027 | -0.123 | 0.085 | -0.039 | -0.059 | 0.34 | -0.028 | 0.035 | -0.475 | – | – | – | – | – | – | – | – | – | –
PCF11 (UniProt O94913) | – | -0.059 | -0.995 (active) | -0.06 | 0.095 | 0.015 | 0.076 | – | 0.106 | 0.012 | 0.027 | -0.169 | -0.119 | -0.097 | 0.027 | – | – | – | – | –
PUM1 (UniProt Q14671) | 0 | – | – | – | – | – | – | – | – | – | -0.083 | -0.029 | -0.076 | 0.037 | 0.032 | -0.155 | -0.348 | -0.232 | – | –
PSMB9 (UniProt P28065) | – | -0.008 | 0.296 | -0.22 | 0.094 | – | 0.246 | – | – | -0.064 | 0.071 | 0.25 | -0.08 | -0.028 | -0.006 | – | 0.062 | – | 0.074 | 0.189
PIAS4 (UniProt Q8N2W9) | -0.057 | – | – | – | – | -0.566 | 0.069 | – | -0.167 | -0.017 | – | 0.049 | – | – | -0.257 | -0.207 | – | -0.043 | – | –
PHRF1 (UniProt Q9P1Y6) | – | – | – | – | – | -0.001 | 0.049 | – | -0.121 | 0.194 | – | – | – | – | – | – | -0.022 | – | – | –
PLCL1 (UniProt Q15111) | 0.166 | -0.02 | 0.2 | 0.018 | 0.047 | -0.107 | – | 0.118 | 0.229 | – | 0.109 | 0.048 | 0.09 | 0.062 | -0.073 | – | -0.131 | – | 0.032 | -0.036
PPP2R5B (UniProt Q15173) | – | 0.051 | -0.015 | 0.07 | -0.135 | 0.088 | 0.148 | -0.079 | -0.058 | 0.051 | – | – | – | -0.065 | 0.01 | -0.161 | -0.064 | -0.043 | – | –
PDE4DIP (UniProt E9PS60) | – | 0.095 | 0.172 | 0.125 | 0.032 | – | – | – | – | – | 0.095 | 0 | -0.032 | – | – | – | -0.196 | – | – | –
PRR14L (UniProt Q5THK1) | 0.053 | 0.286 | – | – | 0.125 | – | 0.069 | -0.065 | – | 0.1 | 0.016 | – | -0.083 | 0 | 0.103 | – | – | – | – | –
PSMD8 (UniProt K7EK21) | – | – | – | – | – | – | – | – | – | – | 0.25 | – | -0.174 | – | – | – | – | – | – | –
PPP1R12C (UniProt Q9BZL4) | 0.014 | -0.205 | 0.184 | -0.013 | 0.035 | 0.071 | -0.237 | 0.074 | -0.009 | 0.084 | – | – | – | – | -0.228 | -0.115 | 0.113 | -0.164 | -0.157 | 0.066
PSMA3 (UniProt H0YJ03) | 0.314 | -0.023 | 0.151 | -0.142 | 0.087 | – | 0.203 | – | – | 0.021 | 0.073 | 0.362 | -0.004 | 0.009 | – | -0.185 | – | 0.067 | – | –
PAN2 (UniProt Q504Q3) | – | 0.001 | -0.656 (active) | 0.073 | -0.045 | – | – | 0.013 | – | – | – | – | – | – | – | 0.113 | – | -0.048 | – | –
PIGH (UniProt Q14442) | -0.274 (active) | 0.005 | 0.037 | -0.068 | -0.001 | 0.003 | -0.019 | – | 0.038 | -0.009 | 0.022 | -0.029 | 0.031 | -0.127 | 0.04 | -0.099 | 0.012 | 0.025 | – | –
PHC3 isoform 7 (UniProt Q8NDX5) | – | – | -0.276 | 0.154 | – | -0.121 | -0.03 | -0.153 | 0.203 | 0.05 | -0.057 | 0.287 | 0.001 | – | – | – | -0.007 | – | -0.071 | -0.029
PPP2R5C isoform 2 (UniProt Q13362) | – | – | -0.063 | 0.003 | – | 0.005 | – | – | -0.009 | – | – | 0.159 | – | – | – | – | -0.017 | – | – | –
